Test results taken from paper PMC9574860, “Chemical Toolkit for PARK7: Potent, Selective, and High-Throughput” (Journal of Medicinal Chemistry, 2022).
The whole screen tested about 7,900 compounds, of which about 400 (5.1%) showed an effect of 50% or more. The sample holds strong results, similar compounds and a random draw of the others, so the mix is not that of the screen.

Target: Parkinson's disease protein 7 (PARK7/DJ1) (human, UniProt Q99497)
Assay: primary screen, percent inhibition; read as competition with a fluorescent probe by fluorescence polarization; higher = more effect of the substance
Conditions: 100 µM
In short: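 Covalent fragments at 100 μM final were incubated 2 h with 0.2 μM PARK7, then 20 nM probe JYQ-107 added for a further 2 h. Fluorescence polarization read at 480/520 nm; relative FP loss versus reference controls gave remaining enzyme activity.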

Parkinson's disease protein 7 (PARK7/DJ1), sequence (Q99497 whole entry, looked up): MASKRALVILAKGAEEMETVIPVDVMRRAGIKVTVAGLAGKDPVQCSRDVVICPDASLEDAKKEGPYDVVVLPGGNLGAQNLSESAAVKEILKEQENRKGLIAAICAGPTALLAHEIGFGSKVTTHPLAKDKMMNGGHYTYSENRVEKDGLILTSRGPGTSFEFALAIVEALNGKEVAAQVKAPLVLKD

Row | SMILES | Inhibition % [%]
1 | OB(O)c1ccc(OCc2ccc(Cl)cc2)cc1 | -0.814
2 | CC(=O)NCCc1cc(C(=O)CCl)ccc1F | 83.3
3 | C=CC(=O)N1CCOC[C@@H]1CC(C)C | 6.89
4 | CC(C)(C)OC(=O)N1CCOc2cccc(B3OC(C)(C)C(C)(C)O3)c2C1 | 3.79
5 | N#Cc1cn(CCS)c(=O)[nH]c1=O | 75.1
6 | C=CC(=O)N(CC)C1CCS(=O)(=O)C1 (centres unmarked) | -4.06
7 | C=CC(=O)NC(C)c1c(C)nn(CC(F)(F)F)c1C (centres unmarked) | 4.48
8 | C=CC(=O)NC1COc2c(C)cccc2C1 (centres unmarked) | 10.9
9 | O=S(=O)(C=Cc1ccc(Cl)cc1)NCC1CCCO1 (centres unmarked) | 6.48
10 | C=CC(=O)Nc1ccc(=O)n(C)c1 | 54.1
11 | COCc1ccc(CNC(=O)CCl)cc1 | 6.87
12 | O=C(O)C(S)c1ccccc1 (centres unmarked) | 89.9
13 | CCC(=O)Nc1ccc(C(=O)CCl)cc1 | 4.09
14 | N#Cc1nc(C2CC2)oc1N1CCN(C(=O)C2CC2)CC1 | 5.36
15 | COc1ccc(S(N)(=O)=O)cc1NC(=O)CCl | 2.41
16 | CC(CC(O)c1ccccc1)NC(=O)c1cccnc1S (centres unmarked) | 5.61
17 | O=C(N[C@H]1CC[C@@H](CS(=O)(=O)F)C1)C1CCOCC1 (racemic) | 77.4
18 | O=C1SCCN1CN1CCC(c2ccccc2)CC1 | 11.7
19 | CC(C)(C)OC(=O)N[C@@H]1CC[C@H](CS(=O)(=O)F)C1 (racemic) | 87.2
20 | Cc1nn(C)c(Cl)c1C=CC(=O)N1CCC(CN)CC1.Cl | 15.7
21 | N#Cc1ccc(N2CCOC(c3cccs3)C2)cn1 (centres unmarked) | 4.98
22 | CC(c1ccc(Cl)cc1)N(C)C(=O)CCl (centres unmarked) | 98
23 | C=CC(=O)N1CCN(CC)C(=O)C1(C)C | 2.96

Row | SMILES | Inhibition % [%]
24 | C=CC(=O)N1CCC(N(C)C(=O)N(C)C)C1 (centres unmarked) | 28.7
25 | C=CC(=O)Nc1cc2ccccn2n1 | 30.2
26 | C=CC(=O)NC(CO)C1CCCO1 (centres unmarked) | 6.87
27 | O=C1CCC(=O)N1CC(=O)N1CCCc2ccccc21 | 10.8
28 | CC1(C)OB(c2ccc(OCCc3ccccn3)cc2)OC1(C)C | -0.0918
29 | C=CC(=O)Nc1nc2cnccn2n1 | 23
30 | Cc1cc(C=C(C#N)C(=O)NCC2CCCO2)ccc1F (centres unmarked) | 2.68
31 | CC(F)(F)C1(C(=O)Nc2cccc(S(=O)(=O)F)c2)CC1 | 95.7
32 | O=c1[nH]c(-c2cccs2)no1 | 3.67
33 | C=CC(=O)N1CCC(c2nccn2C)C1 (centres unmarked) | 5.02
34 | O=C(O)c1cccc(S(=O)(=O)F)c1 | 95.1
35 | O=C(CCl)NC1CCCCNC1=O (centres unmarked) | 13.7
36 | CC(C)N(C)S(=O)(=O)c1ccc(NC(=O)CCl)cc1 | 83.8
37 | CSc1ccc(NC(=O)CCl)cc1 | 86
38 | Cl.O=C(CCl)N1CCN(Cc2cccs2)CC1 | 3.64
39 | C=CC(=O)N1CCC(c2cc3ccccc3[nH]2)C1 (centres unmarked) | 13.2
40 | C=CC(=O)N1CCN(c2ccccc2F)CC1 | 7.53
41 | C=CC(=O)Nc1ccccc1CN1CCOCC1 | 8.41
42 | COc1ccc(C2CCCN2C(=O)n2ccnc2)cc1 (centres unmarked) | 6.77
43 | Cc1noc(C)c1C(=O)CCl | 13.5
44 | O=C(CCl)NNC(=O)c1cc2c(s1)CCCC2 | 4.38
45 | C=CS(=O)(=O)c1cccc(C#N)c1 | 6.17
46 | COc1cc(C(=O)O)ccc1S(=O)(=O)F | 31.2

Row | SMILES | Inhibition % [%]
47 | OB(O)C1CCN(Cc2cc3c(cn2)OCCO3)C1 (centres unmarked) | 21.4
48 | O=C(CCl)NCCc1ccc(Cl)cc1Cl | 23.1
49 | O=c1onc(-c2cccnc2)n1C1C=CCCC1 (centres unmarked) | 54.8
50 | Cc1nc(C2CC2)nc(S)c1C#N | 2.7
51 | O=C1NC(=O)C(CS(=O)(=O)F)N1 (centres unmarked) | 69.7
52 | C=CC(=O)N[C@H]1C[C@H](C)S(=O)(=O)c2sccc21 | 7.51
53 | C=CC(=O)Nc1cnn(COC)c1 | 17.1
54 | COC(=O)c1c(NC(=O)CCl)sc(C)c1C | 10.8
55 | O=C(CCl)Nc1cc(Cl)ccc1C(=O)O | 47.9
56 | Cn1c(SC2CCOC2=O)nnc1-c1ccccc1 (centres unmarked) | 12.6
57 | C=CC(=O)N1CCNC(=O)C1 | 11.3
58 | CCN(CC1COc2ccccc2O1)C(=O)CCl (centres unmarked) | 21.2
59 | C=CC(=O)N1CCN(c2ncccn2)CC1 | 9.58
60 | O=S(=O)(F)c1ccc(S(=O)(=O)Nc2ccnnc2)cc1 | 8.23
61 | O=C(CCl)Nc1ccc2c(c1)oc1ccccc12 | 62.9
62 | Sc1ccc2ccccc2n1 | 14.2
63 | O=C(Cc1ccc(S(=O)(=O)F)cc1)Nc1ccccc1Cl | 12.8
64 | C=CC(=O)N1CCN(Cc2ccon2)CC1 | 4.28
65 | CC1CC(Sc2nnc(-c3ccco3)o2)C(=O)O1 (centres unmarked) | 1.96
66 | Cc1cc(C(=O)CCl)c(C)n1C | 72.1
67 | COc1ccc(NC(=O)CCl)cc1Cl | 28.1
68 | C=CC(=O)NCC1c2ccccc2C(=O)N1C (centres unmarked) | 7.14
